# Laboratory results reported in PubChem BioAssay (Tox21).
# Values without a mark were called inactive. Results filed as inconclusive are left out. A call without a number means that no potency is given here. The source made the active and inactive calls. Unless noted, the call rests on the fitted dose curve; in most records, active means well fitted curve in the direction sought with a large enough effect in the repeat runs; inconclusive means weak or mixed curves; inactive means no such curve, though single readings can be large; an effect the other way counts as inactive or inconclusive.
# How the values were obtained:
# [1] = target: Thyrotropin-releasing hormone receptor (Homo sapiens) (UniProt P34981); assay: qHTS assay to identify small molecule agonists of the thyrotropin-releasing hormone receptor (TRHR) signaling pathway (AID 1346891; calls by dose curve; further: series mostly up to about 58 µM)
# Thyrotropin-releasing hormone receptor (Homo sapiens), sequence (P34981 whole entry, looked up): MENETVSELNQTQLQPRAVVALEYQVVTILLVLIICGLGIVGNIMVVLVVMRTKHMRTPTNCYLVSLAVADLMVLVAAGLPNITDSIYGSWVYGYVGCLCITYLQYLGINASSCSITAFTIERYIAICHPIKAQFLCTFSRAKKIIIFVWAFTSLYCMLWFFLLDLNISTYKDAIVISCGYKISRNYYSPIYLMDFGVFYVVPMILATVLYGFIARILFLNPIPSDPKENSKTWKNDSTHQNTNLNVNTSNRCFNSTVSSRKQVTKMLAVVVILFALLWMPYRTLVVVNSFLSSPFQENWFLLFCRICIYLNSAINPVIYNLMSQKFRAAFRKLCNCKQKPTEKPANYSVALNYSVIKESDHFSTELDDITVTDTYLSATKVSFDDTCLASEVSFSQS
# Summary of the method: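 TRHR-expressing HEK293 cells were plated 18 h at 37 °C/5% CO2, loaded with calcium dye 2 h at 37 °C, then given compound in DMSO; fluorescence was read kinetically for 3 min at 1 s intervals.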
# [2] = Caspase-3/7 induction in HepG2 cells by small molecules, qHTS assay (AID 1346978); further: nearly all actives have a fitted effect of over 15% in size; further: potency means the concentration at half of the fitted maximal effect
# Summary of the method: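 Caspase-3/7 induction was measured by Caspase-Glo 3/7 luminescence (30 min, room temperature) after a 17 hr compound exposure of wild-type HepG2 cells seeded at 2,000 per well and pre-incubated 5 hr.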
# [3] = Caspase-3/7 induction in CHO-K1 cells by small molecules, qHTS assay (AID 1346980); further: nearly all actives have a fitted effect of over 15% in size
# Summary of the method: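 Luminescent Caspase-Glo 3/7 read (30min, room temperature) quantified apoptosis induction. Cells were wild-type CHO-K1, treated with compound for 17hr at 37 C and 5% CO2.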
# [4] = Caspase-3/7 induction in HepG2 cells by small molecules, qHTS cell viability counter screen (AID 1346981); further: series mostly up to about 92 µM; nearly all actives have a fitted effect of over 30% in size
# Summary of the method: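 Steps: seed 2,000 HepG2 cells per well; incubate 5 hr at 37 C; pin-add compounds in DMSO; incubate 16 hr; add CellTiter-Fluor; after 1 hr at 37 C and 5% CO2, read fluorescence.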
# [5] = target: Nuclear receptor subfamily 1 group I member 2 (Rattus norvegicus) (UniProt Q9R1A7); assay: Rat pregnane X receptor (rPXR) activation by small molecules, qHTS assay (AID 1346983); conditions: rPXR luciferase reporter cells, One-Glo luminescence, 24 h; max activation: hits give high values; further: nearly all actives have a fitted effect of over 20% in size
# Nuclear receptor subfamily 1 group I member 2 (Rattus norvegicus), sequence (Q9R1A7 whole entry, looked up): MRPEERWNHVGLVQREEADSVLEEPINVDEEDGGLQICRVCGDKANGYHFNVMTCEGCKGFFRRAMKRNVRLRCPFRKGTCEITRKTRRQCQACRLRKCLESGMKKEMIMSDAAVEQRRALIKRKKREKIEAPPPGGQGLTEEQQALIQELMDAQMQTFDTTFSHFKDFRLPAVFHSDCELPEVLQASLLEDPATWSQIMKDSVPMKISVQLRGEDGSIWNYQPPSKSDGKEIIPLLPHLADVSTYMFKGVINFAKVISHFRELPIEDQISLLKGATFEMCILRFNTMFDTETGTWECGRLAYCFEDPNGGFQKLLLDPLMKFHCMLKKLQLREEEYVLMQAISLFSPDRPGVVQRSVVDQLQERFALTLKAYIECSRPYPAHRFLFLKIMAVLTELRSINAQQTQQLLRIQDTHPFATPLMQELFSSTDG
# Summary of the method: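 Luminescent readout (One-Glo luciferase, 30 min room temperature) followed 24 hr compound treatment at 37 C of rPXR cells plated 2,000 per well and preincubated 5hr; qHTS format with compounds delivered in DMSO.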
# [6] = Human pregnane X receptor (PXR) small molecule agonists, qHTS cell viability counter screen (AID 1346977); further: nearly all actives have a fitted effect of over 50% in size
# Summary of the method: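 PXR-Luc HepG2 cells in medium with 5% charcoal-stripped FBS were pre-incubated 5hr, then exposed to compounds for 24hr at 37C. Viability was read in the same wells by CellTiter-Fluor fluorescence, reagent added after 23hr with a 1hr incubation.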
# [7] = Caspase-3/7 induction in CHO-K1 cells by small molecules, qHTS cell viability counter screen (AID 1346979); further: nearly all actives have a fitted effect of over 35% in size; further: potency means the concentration at half of the fitted maximal effect
# Summary of the method: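 Wild-type CHO-K1 cells were seeded at 1,500 per well, rested 5hr at 37 C, then exposed to compounds in DMSO. After 16hr, CellTiter-Fluor reagent was added and fluorescence read 1hr later as the viability measure.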
# [8] = target: Cytochrome P450 2D6 (Homo sapiens) (UniProt P10635); assay: Cytochrome P450 Family 2 Subfamily D Member 6 (CYP2D6) small molecule antagonists: luciferase reporter qHTS assay (AID 1671196); further: nearly all actives have a fitted effect of over 50% in size; further: potency means the concentration at half of the fitted maximal effect; on activity change, negative = inhibition: series mostly up to about 120 µM
# Cytochrome P450 2D6 (Homo sapiens), sequence (P10635 whole entry, looked up): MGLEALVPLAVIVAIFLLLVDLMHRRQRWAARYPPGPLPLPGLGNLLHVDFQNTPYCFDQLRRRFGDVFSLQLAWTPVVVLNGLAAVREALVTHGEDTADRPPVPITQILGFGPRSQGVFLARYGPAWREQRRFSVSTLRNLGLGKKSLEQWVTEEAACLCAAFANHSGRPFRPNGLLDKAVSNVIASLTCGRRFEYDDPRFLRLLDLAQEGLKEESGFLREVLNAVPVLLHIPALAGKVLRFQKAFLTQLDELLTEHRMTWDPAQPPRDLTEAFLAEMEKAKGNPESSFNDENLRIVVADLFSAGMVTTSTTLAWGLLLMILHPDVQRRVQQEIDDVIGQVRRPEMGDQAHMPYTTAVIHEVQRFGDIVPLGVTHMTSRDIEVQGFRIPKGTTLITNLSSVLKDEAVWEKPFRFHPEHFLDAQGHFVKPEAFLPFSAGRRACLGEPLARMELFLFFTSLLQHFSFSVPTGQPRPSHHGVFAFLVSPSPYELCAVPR
# Summary of the method: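 P450-Glo format: CYP2D6 converts a proluciferin substrate to luciferin in an NADPH-driven reaction lasting 1 h at room temperature. Light output, proportional to CYP2D6 activity, reflects interference by test chemicals.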
# [9] = target: Cytochrome P450 2C19 (Homo sapiens) (UniProt P33261); assay: Cytochrome P450 Family 2 Subfamily C Member 19 (CYP2C19) small molecule antagonists: luciferase reporter qHTS assay (AID 1671197); further: nearly all actives have a fitted effect of over 65% in size; further: potency means the concentration at half of the fitted maximal effect; on activity change, negative = inhibition: series mostly up to about 120 µM
# Cytochrome P450 2C19 (Homo sapiens), sequence (P33261 whole entry, looked up): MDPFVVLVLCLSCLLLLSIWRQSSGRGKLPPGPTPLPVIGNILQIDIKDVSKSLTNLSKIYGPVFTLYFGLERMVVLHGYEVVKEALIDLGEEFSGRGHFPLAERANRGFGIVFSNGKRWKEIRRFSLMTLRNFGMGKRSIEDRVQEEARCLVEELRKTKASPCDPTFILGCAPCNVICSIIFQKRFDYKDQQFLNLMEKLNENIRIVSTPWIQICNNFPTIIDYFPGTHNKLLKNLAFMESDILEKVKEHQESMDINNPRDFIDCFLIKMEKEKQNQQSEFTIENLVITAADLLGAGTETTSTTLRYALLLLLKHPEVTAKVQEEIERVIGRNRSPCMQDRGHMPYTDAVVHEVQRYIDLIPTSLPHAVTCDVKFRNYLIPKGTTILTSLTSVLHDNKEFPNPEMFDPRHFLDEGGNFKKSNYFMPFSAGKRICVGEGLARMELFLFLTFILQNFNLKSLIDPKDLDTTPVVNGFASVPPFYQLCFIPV
# Summary of the method: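 Light output is proportional to CYP2C19 activity: proluciferin substrate is converted to luciferin, then detected by a luciferin detection reagent that also stops the 1 h, 37C NADPH-driven reaction. Ketoconazole serves as positive control.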
# [10] = target: Cytochrome P450 1A2 (Homo sapiens) (UniProt P05177); assay: Cytochrome P450 Family 1 Subfamily A Member 2 (CYP1A2) small molecule antagonists: luciferase reporter qHTS assay (AID 1671199); further: nearly all actives have a fitted effect of over 50% in size; further: potency means the concentration at half of the fitted maximal effect; on activity change, negative = inhibition: series mostly up to about 120 µM
# Cytochrome P450 1A2 (Homo sapiens), sequence (P05177 whole entry, looked up): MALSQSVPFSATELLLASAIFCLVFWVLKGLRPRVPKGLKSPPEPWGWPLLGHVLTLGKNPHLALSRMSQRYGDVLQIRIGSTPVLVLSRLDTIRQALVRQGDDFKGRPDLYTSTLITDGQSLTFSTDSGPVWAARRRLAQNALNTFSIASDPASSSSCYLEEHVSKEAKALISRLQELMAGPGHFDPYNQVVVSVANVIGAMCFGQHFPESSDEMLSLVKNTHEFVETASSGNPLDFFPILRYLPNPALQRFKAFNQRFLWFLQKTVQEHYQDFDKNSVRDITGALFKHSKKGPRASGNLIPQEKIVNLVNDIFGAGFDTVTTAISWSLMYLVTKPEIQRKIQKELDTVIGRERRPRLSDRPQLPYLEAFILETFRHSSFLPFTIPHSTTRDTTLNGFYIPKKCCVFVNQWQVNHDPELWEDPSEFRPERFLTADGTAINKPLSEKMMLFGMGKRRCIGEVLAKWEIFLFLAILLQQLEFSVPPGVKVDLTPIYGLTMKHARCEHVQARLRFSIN
# Summary of the method: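 Inhibition of CYP1A2 conversion of proluciferin to luciferin, detected by luminescence. Reaction run 1 h at room temperature with NADPH regeneration after brief compound preincubation.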
# [11] = target: Voltage-gated inwardly rectifying potassium channel KCNH2 (Homo sapiens) (UniProt Q12809); assay: Human Ether-a-go-go-Related Gene (hERG) channel small molecule antagonists: fluorescence cell-based qHTS assay (AID 1671200); further: nearly all actives have a fitted effect of over 50% in size; further: potency means the concentration at half of the fitted maximal effect;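 on activity change, negative = inhibition: hERG-expressing U2OS cells given a thallium stimulus after FluxOR II dye loading; series mostly up to about 77 µM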
# Voltage-gated inwardly rectifying potassium channel KCNH2 (Homo sapiens), sequence (Q12809 whole entry, looked up): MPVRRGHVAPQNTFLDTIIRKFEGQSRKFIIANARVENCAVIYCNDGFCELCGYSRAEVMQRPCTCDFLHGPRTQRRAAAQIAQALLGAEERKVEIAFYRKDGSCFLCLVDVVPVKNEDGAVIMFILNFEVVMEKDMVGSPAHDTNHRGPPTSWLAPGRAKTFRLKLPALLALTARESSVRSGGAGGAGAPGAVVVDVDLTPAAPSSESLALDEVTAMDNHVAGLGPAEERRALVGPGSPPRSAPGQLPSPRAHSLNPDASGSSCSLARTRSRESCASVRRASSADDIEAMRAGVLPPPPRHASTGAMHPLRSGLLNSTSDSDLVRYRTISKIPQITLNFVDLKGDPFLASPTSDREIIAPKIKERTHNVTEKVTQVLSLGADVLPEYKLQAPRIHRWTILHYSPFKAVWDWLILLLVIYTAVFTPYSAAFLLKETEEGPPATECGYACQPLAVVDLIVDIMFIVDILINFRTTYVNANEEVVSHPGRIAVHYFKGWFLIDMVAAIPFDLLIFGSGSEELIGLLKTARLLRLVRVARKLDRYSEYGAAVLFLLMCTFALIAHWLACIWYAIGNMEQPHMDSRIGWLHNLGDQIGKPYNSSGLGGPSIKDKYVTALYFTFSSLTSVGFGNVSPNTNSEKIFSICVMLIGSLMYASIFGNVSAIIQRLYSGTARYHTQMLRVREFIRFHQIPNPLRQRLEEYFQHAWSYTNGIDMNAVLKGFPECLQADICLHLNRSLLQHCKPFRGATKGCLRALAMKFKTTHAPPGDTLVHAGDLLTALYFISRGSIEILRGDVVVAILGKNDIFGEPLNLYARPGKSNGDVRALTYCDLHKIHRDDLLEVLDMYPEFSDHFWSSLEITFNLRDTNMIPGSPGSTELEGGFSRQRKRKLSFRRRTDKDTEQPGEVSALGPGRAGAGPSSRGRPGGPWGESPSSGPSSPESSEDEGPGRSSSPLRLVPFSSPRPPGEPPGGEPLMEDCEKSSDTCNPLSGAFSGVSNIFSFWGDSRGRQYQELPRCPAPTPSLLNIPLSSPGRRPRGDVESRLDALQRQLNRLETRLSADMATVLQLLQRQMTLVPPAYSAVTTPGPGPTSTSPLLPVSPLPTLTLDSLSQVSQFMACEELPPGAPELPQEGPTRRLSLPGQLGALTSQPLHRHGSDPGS
# Summary of the method: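 U2OS cells expressing the channel were plated at 1000 cells/well, incubated overnight at 37 C, then loaded with FluxOR II thallium-sensitive dye for 1 h at room temperature in the dark, with a further 10 min at room temperature before stimulation.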
# [12] = target: Cytochrome P450 3A4 (Homo sapiens) (UniProt P08684); assay: Cytochrome P450 Family 3 Subfamily A Member 4 (CYP3A4) small molecule antagonists: luciferase reporter qHTS assay (AID 1671201); further: nearly all actives have a fitted effect of over 50% in size; further: potency means the concentration at half of the fitted maximal effect; on activity change, negative = inhibition: series mostly up to about 120 µM
# Cytochrome P450 3A4 (Homo sapiens), sequence (P08684 whole entry, looked up): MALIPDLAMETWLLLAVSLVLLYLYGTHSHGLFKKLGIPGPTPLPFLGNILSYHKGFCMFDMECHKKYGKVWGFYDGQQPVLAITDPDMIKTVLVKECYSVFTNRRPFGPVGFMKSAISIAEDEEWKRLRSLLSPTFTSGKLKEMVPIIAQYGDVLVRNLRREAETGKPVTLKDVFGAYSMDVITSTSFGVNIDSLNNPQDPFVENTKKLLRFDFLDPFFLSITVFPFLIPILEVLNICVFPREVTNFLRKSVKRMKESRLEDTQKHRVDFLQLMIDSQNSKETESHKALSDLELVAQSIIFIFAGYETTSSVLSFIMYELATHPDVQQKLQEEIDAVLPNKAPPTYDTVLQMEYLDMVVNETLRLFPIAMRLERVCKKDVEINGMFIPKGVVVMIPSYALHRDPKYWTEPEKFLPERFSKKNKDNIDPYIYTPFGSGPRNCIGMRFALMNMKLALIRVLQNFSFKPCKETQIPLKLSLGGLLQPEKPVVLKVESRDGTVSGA
# Summary of the method: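 P450-Glo CYP3A4 system with proluciferin substrate; compounds preincubated 10 min RT with enzyme-substrate mix, then NADPH regeneration added for 1 h RT. Detection reagent 20 min, luminescence read as relative luminescence units.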
# [13] = target: Nuclear receptor subfamily 1 group I member 2 (Homo sapiens) (UniProt O75469); assay: CYP3A4 induction through human pregnane X receptor (PXR) by small molecules, qHTS assay (AID 1346984); further: nearly all actives have a fitted effect of over 40% in size
# Nuclear receptor subfamily 1 group I member 2 (Homo sapiens), sequence (O75469 whole entry, looked up): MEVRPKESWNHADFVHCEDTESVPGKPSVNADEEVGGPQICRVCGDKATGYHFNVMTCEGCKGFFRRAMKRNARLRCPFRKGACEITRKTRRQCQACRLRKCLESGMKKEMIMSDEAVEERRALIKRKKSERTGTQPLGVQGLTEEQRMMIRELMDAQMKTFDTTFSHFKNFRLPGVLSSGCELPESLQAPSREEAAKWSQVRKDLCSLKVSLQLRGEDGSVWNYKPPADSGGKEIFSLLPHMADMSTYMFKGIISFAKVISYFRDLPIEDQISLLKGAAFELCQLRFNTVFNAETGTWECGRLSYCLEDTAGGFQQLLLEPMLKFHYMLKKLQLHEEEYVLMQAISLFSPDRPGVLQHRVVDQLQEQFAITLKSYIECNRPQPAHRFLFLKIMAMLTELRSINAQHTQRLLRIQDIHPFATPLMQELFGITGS
# Summary of the method: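 Steps: seed DPX-2 cells, 5 hr at 37C; pin-transfer compounds; 24 hr at 37C; add Luciferin-IPA (3uM final), 3 hr at 37C; add One-Glo, 30 min RT; read luminescence.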
# [14] = target: Nuclear receptor subfamily 1 group I member 2 (Homo sapiens) (UniProt O75469); assay: Human pregnane X receptor (PXR) activation by small molecules, qHTS assay (AID 1346985); further: nearly all actives have a fitted effect of over 40% in size; further: potency means the concentration at half of the fitted maximal effect
# Summary of the method: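 DPX-2 cells (HepG2 co-transfected with a PXR response element and a CYP3A4-promoter luciferase construct) were seeded at 2,000 per well, rested 5 hr at 37C, then exposed to DMSO-dissolved compounds for 24 hr. Activation was read as luciferase luminescence.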
# [15] = target: Cytochrome P450 2C9 (Homo sapiens) (UniProt P11712); assay: Cytochrome P450 Family 2 Subfamily C Member 9 (CYP2C9) small molecule antagonists: luciferase reporter qHTS assay (AID 1671198); further: nearly all actives have a fitted effect of over 50% in size; further: potency means the concentration at half of the fitted maximal effect; on activity change, negative = inhibition: series mostly up to about 120 µM
# Cytochrome P450 2C9 (Homo sapiens), sequence (P11712 whole entry, looked up): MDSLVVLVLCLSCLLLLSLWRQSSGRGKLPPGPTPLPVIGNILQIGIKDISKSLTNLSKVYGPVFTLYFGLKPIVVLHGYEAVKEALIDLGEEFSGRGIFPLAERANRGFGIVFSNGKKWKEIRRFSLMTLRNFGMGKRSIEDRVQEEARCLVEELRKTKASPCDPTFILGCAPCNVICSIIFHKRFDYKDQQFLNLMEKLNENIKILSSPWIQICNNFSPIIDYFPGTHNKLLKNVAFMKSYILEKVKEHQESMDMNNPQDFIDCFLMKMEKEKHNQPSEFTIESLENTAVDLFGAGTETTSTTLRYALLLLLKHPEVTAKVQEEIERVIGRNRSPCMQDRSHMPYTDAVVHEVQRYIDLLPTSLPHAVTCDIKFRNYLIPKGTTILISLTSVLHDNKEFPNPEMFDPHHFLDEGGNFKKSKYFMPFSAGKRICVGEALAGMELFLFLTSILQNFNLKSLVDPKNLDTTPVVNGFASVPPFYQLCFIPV
# Summary of the method: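 Enzyme-substrate mix preincubated with compound 10 min at room temperature; reaction started with NADPH regeneration solution, 1 h 37C. Luminescent luciferin product read after 20 min detection reagent.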
# [16] = target: Nuclear receptor subfamily 1 group I member 2 (Homo sapiens) (UniProt O75469); assay: Human pregnane X receptor (PXR) small molecule agonists, qHTS assay (AID 1346982); further: nearly all actives have a fitted effect of over 35% in size; further: potency means the concentration at half of the fitted maximal effect
# Summary of the method: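 Agonist mode qHTS: PXR-Luc HepG2 cells plated 5 hr before DMSO-dissolved compounds were pinned in, cultured 24 hr at 37 C, 5% CO2; ONE-Glo luminescence readout.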
smiles,measurement,setting,value
C(=C\c1ccccc1)/CN1CCN(C(c2ccccc2)c2ccccc2)CC1,Potency,[1],inactive
same,Potency,[2],inactive
same,outcome,[3],inactive
same,Potency,[4],inactive
same,max activation,[5],1.1%
CC(=O)Nc1ccc(N)cc1,Potency,[6],inactive
same,Potency,[2],inactive
same,Potency,[7],inactive
same,outcome,[3],inactive
same,Potency,[4],inactive
same,Potency,[8],40.5 µM (active)
same,Potency,[9],inactive
same,Potency,[10],40.5 µM (active)
same,Potency,[11],inactive
same,Potency,[12],28.7 µM (active)
CC(=O)Oc1ccc(C(=C2CCCCC2)c2ccc(OC(C)=O)cc2)cc1,Potency,[6],inactive
same,Potency,[2],inactive
same,outcome,[3],inactive
same,Potency,[4],inactive
same,max activation,[5],-2.09%
same,Potency,[13],inactive
same,Potency,[14],inactive
same,Potency,[8],15.5 µM (active)
same,Potency,[9],9.77 µM (active)
same,Potency,[15],9.77 µM (active)
same,Potency,[10],inactive
same,Potency,[11],inactive
same,Potency,[12],inactive
Cc1c(C(=O)NN2CCCCC2)nn(-c2ccc(Cl)cc2Cl)c1-c1ccc(Cl)cc1,Potency,[2],inactive
same,Potency,[7],26.6 µM (active)
same,outcome,[3],inactive
same,max activation,[5],-8.23%
same,Potency,[13],inactive
same,Potency,[14],inactive
same,Potency,[8],inactive
same,Potency,[9],inactive
same,Potency,[10],inactive
same,Potency,[11],2.13 µM (active)
same,Potency,[12],inactive
CO/N=C1\CN(c2nc3c(cc2F)c(=O)c(C(=O)O)cn3C2CC2)CC1CN (stereo not given),Potency,[6],inactive
same,Potency,[2],inactive
same,outcome,[3],inactive
same,Potency,[16],inactive
same,max activation,[5],-0.199%
same,Potency,[13],inactive
same,Potency,[14],inactive
same,Potency,[9],inactive
same,Potency,[15],inactive
same,Potency,[10],inactive
same,Potency,[12],inactive
CCc1cccc(N(C)C(N)=Nc2cccc3ccccc23)c1,Potency,[2],inactive
same,outcome,[3],inactive
same,Potency,[4],inactive
same,max activation,[5],-1.24%
COC(=O)c1cc(S(N)(=O)=O)ccc1OC,Potency,[6],inactive
same,Potency,[2],inactive
same,Potency,[7],inactive
same,outcome,[3],inactive
same,Potency,[16],inactive
same,Potency,[9],inactive
same,Potency,[15],inactive
same,Potency,[10],inactive
same,Potency,[11],inactive
CN1CCCN=C1/C=C/c1cccs1,Potency,[6],inactive
same,Potency,[2],inactive
same,Potency,[7],inactive
same,outcome,[3],inactive
same,Potency,[4],inactive
same,Potency,[11],inactive
CC(=O)OCC(=O)[C@@]12OC(C)(C)O[C@@H]1C[C@H]1[C@@H]3C[C@H](F)C4=CC(=O)C=C[C@]4(C)[C@@]3(F)[C@@H](O)C[C@@]12C,Potency,[6],inactive
same,Potency,[2],inactive
same,outcome,[3],inactive
same,Potency,[4],inactive
same,Potency,[11],inactive
CCOc1cc(N)c(Cl)cc1C(=O)NCC1CN(Cc2ccc(F)cc2)CCO1 (stereo not given),Potency,[2],inactive
same,outcome,[3],inactive
same,Potency,[16],5.31 µM (active)
same,max activation,[5],0.0903%
same,Potency,[13],inactive
same,Potency,[14],12.6 µM (active)
same,Potency,[8],inactive
same,Potency,[9],3.47 µM (active)
same,Potency,[10],1.55 µM (active)
COC(=O)Nc1nc2ccc(C(=O)c3cccs3)cc2[nH]1,Potency,[2],0.266 µM (active)
same,outcome,[3],inactive
same,Potency,[16],26.6 µM (active)
same,Potency,[8],38.9 µM (active)
same,Potency,[10],12.9 µM (active)
same,Potency,[11],inactive
same,Potency,[12],inactive
CCCCCCCCCOC(C)=O,Potency,[6],inactive
same,Potency,[2],inactive
same,Potency,[7],inactive
same,outcome,[3],inactive
same,Potency,[16],inactive
same,Potency,[8],inactive
same,Potency,[9],inactive
same,Potency,[15],inactive
same,Potency,[11],inactive
same,Potency,[12],inactive
CCCCCCCCCCCCCCCCBr,"activity change, negative = cytotoxicity",[6],-1.37% [at 19 µM]
same,caspase activation,[2],2.76% [at 19 µM]
same,"activity change, negative = cytotoxicity",[7],4.02% [at 19 µM]
same,caspase-3/7 activation,[3],-0.176% [at 19 µM]
same,activation,[16],-5.34% [at 19 µM]
same,"activity change, negative = inhibition",[9],0.164% [at 23.6 µM]
same,"activity change, negative = inhibition",[15],-1.68% [at 23.6 µM]
same,"activity change, negative = inhibition",[11],1.22% [at 15.8 µM]
same,"activity change, negative = inhibition",[12],-0.429% [at 23.6 µM]
NC(=O)N(O)[C@@H]1C=C[C@H](Oc2cccc(Oc3ccc(F)cc3)c2)C1,Potency,[2],inactive
same,Potency,[7],68.6 µM (active)
same,outcome,[3],inactive
same,Potency,[16],19.3 µM (active)
same,Potency,[8],5.03 µM (active)
same,Potency,[9],8.94 µM (active)
same,Potency,[15],31.7 µM (active)
same,Potency,[10],7.96 µM (active)
same,Potency,[12],0.894 µM (active)
O=C(O)c1cccnc1C(=O)O,Potency,[6],inactive
same,Potency,[2],inactive
same,Potency,[7],inactive
same,Potency,[4],inactive
same,Potency,[16],inactive
same,Potency,[8],inactive
same,Potency,[9],inactive
same,Potency,[15],inactive
same,Potency,[10],inactive
same,Potency,[11],inactive
same,Potency,[12],inactive
N#C[C@@H]1C[C@@H]2C[C@@H]2N1C(=O)[C@@H](N)C12CC3CC(CC(O)(C3)C1)C2,Potency,[6],inactive
same,Potency,[2],inactive
same,Potency,[4],inactive
same,Potency,[16],inactive
same,Potency,[8],38.9 µM (active)
same,Potency,[9],inactive
same,Potency,[15],inactive
same,Potency,[10],inactive
same,Potency,[12],inactive
CCCCC(CC)COC(=O)COc1ccc(Cl)cc1C (stereo not given),Potency,[6],inactive
same,Potency,[2],inactive
same,outcome,[3],inactive
same,Potency,[4],inactive
same,Potency,[16],inactive
same,Potency,[8],inactive
same,Potency,[9],8.94 µM (active)
same,Potency,[10],12.6 µM (active)
same,Potency,[11],inactive
same,Potency,[12],8.94 µM (active)
CCC(C)(C)C1CCC(O)CC1 (stereo not given),Potency,[6],inactive
same,Potency,[2],inactive
same,Potency,[7],inactive
same,Potency,[4],inactive
same,Potency,[16],inactive
same,Potency,[8],inactive
same,Potency,[9],inactive
same,Potency,[15],inactive
same,Potency,[12],inactive
C=CC(C)=CCC=C(C)C,Potency,[6],inactive
same,Potency,[2],inactive
same,Potency,[7],inactive
same,outcome,[3],inactive
same,Potency,[4],inactive
same,Potency,[15],63.3 µM (active)
same,Potency,[11],inactive
same,Potency,[12],28.3 µM (active)
